Results published in PubChem BioAssay (NCATS).
Results filed as inconclusive are left out. Unmarked numbers belong to inactive results. Active and inactive are the calls of the source. Calls follow the shape of the dose curve; as a rule, active = well fitted cell-killing curve with a large enough effect; inconclusive = small, poorly fitted or top-dose-only effect, or effect the other way; inactive = no such curve, though single readings can be large or run the other way.

assay: Viability qHTS for spleen associated tyrosine kinase inhibitor (SYKi) drug resistant MV4-11 cells (AID 1963824); conditions: SYKi-resistant MV4-11 viability, CellTiter-Glo, 72 h; series mostly up to 45 µM; viability, % of control: at the top concentration; also: nearly all actives have a fitted effect of over 35% in size
Procedure, shortened: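 SYK inhibitor-resistant MV4-11 AML cells, 500 per well, added to predispensed compounds and incubated 72 hr at 37 C, 5% CO2. Viability measured by CellTiter-Glo luminescence after 10 min at room temperature.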
Potency is read from the fitted curve at half-maximal effect.

SMILES | Potency | viability, % of control
Cn1c(=O)c(F)c(Nc2ccc(I)cc2F)c2c(=O)n(CC(O)CO)cnc21 (stereo unspecified) | 0.0259 µM (active) | –
CC(C)=CCC/C(C)=C/COCC1OC(n2ccc(=O)[nH]c2=O)C(O)C1O (stereo unspecified) | 11.4 µM (active) | –
N#Cc1cccnc1N1CCN(C(=O)c2cccc(Cc3n[nH]c(=O)c4ccccc34)c2)CC1 | 0.186 µM (active) | –
COc1ncc(Nc2ncc([C@@H](C)N3CCN(S(C)(=O)=O)CC3)cc2-c2nc(C)nc(N)n2)cc1F | – | 64.6%
CCn1c(-c2nonc2N)nc2c(C#CCO)ncc(OCCCN)c21 | 1.84 µM (active) | –
CC(C)S(=O)(=O)NC[C@H](C)c1ccc(NC(=O)c2cc(F)cc(F)c2)cc1 | 14.6 µM (active) | –
N#Cc1ccc(COc2ccc(-c3cccc4nc(NC(=O)C5CC5)nn34)cc2)cn1 | 0.651 µM (active) | –
Nc1nc(-c2nn(Cc3ccccc3F)c3ncccc23)ncc1C1CC1 | 1.32 µM (active) | –
C#CCOc1ccc2c(c1)c(-c1ccc(C(C)C)cc1)nc(=O)n2C(C)C | 9.2 µM (active) | –
CCCn1cc2c(nc(NC(=O)Nc3ccc(OC)cc3)n3nc(-c4ccco4)nc23)n1 | – | 79.6%
COc1cc2ncnc(Nc3ccc(NC(=O)c4ccccc4)cc3)c2cc1OC | 4.61 µM (active) | –
C[C@@H]1O[C@@H](O[C@H]2[C@H](O[C@H]3CC[C@@]4(C)C(CC[C@]5(C)C4C=C[C@]46OC[C@@]7(CCC(C)(C)C[C@H]74)[C@@H](O)C[C@]65C)[C@]3(C)CO)O[C@H](CO)[C@@H](O)[C@@H]2O[C@@H]2O[C@H](CO)[C@@H](O[C@@H]3O[C@@H](C)[C@H](O)[C@@H](O)[C@H]3O)[C@H](O)[C@H]2O)[C@H](O)[C@H](O)[C@H]1O (stereo partly specified) | 4.37 µM (active) | –
C/C=C(/C)C(=O)OC1C=C2C3C(C)C(C)C(OC(=O)C(C)C(C)O)CC3(C)CCC2(C)C2(C)CC(OC(C)=O)C3C(C)(C)C(O)C(=O)CC3(C)C12 (stereo unspecified) | 4.32 µM (active) | –
CC(=O)OC1C(C)C2C(OC3OC(CO)C(O)C(O)C3O)OC=C(C(=O)O)C2C1OC(=O)c1ccccc1 (stereo unspecified) | – | 110% [at 17.3 µM]
C[C@]12C=C[C@@]3(CCC4[C@](C)(CO)CCC[C@@]4(C)C3CC1)C2 (stereo partly specified) | 9.2 µM (active) | –
C=C[C@@]1(C)CCC2=C([C@H]1OC(C)=O)[C@H](OC(C)=O)CC1[C@](C)(C(=O)OC)CC[C@H](OC(C)=O)[C@]21C (stereo partly specified) | – | 67.8% [at 17.3 µM]

SMILES | Potency | viability, % of control
COc1cc2c(cc1OC)N1C(=O)C[C@]34C=CCN5CC[C@@H]2[C@@H](CC3)[C@]514 | 8.05 µM (active) | –
COc1ccc(Oc2c(Cl)cnn(C3c4ccccc4-c4ccccc43)c2=O)cc1 | 14.6 µM (active) | –
C=C1C(=O)O[C@@H]2C[C@]3(C)[C@@H](CCC(C)=O)[C@@H]3C[C@H]12 | 18.4 µM (active) | –
CC(=O)O[C@H]1C[C@@]2(C)[C@@H](CC[C@H]3[C@@]4(C)C=CC(=O)[C@@H](C)[C@@H]4[C@H](OC(C)=O)C(=O)[C@@]32C)/C1=C(\CCC=C(C)C)C(=O)O | – | 104% [at 17.3 µM]
O=C(Nc1ccc(S(=O)(=O)Nc2nccs2)cc1)c1cc(-c2ccccc2)nc2ccccc12 | 16.4 µM (active) | –
CN(C)c1nc(NC2CCC(NCCc3ccc(Br)cc3OC(F)(F)F)CC2)nc2ccccc12 (stereo unspecified) | 0.651 µM (active) | –
NC(=O)N1CCC(CC(=O)N2CCC(C3c4ncc(Br)cc4CCc4cc(Cl)cc(Br)c43)CC2)CC1 (stereo unspecified) | 2.06 µM (active) | –
COC1C(=O)CCC2(CO2)C1(O)C1(C)OC1CC=C(C)C (stereo unspecified) | – | 48.1%
C=C1C(=O)O[C@@H]2C=C(COC(C)=O)CC/C=C(\CO)CC[C@@H]12 | 14.3 µM (active) | –
CCCSc1nc(NC2CC2c2ccc(F)c(F)c2)c2nnn(C3CC(OCCO)C(O)C3O)c2n1 (stereo unspecified) | 20.6 µM (active) | –
Nc1ccc(C(=O)N2CC3CC(CN(Cc4ccccc4)C3)C2)cc1 | – | 76.6%
COC(=O)C12C(=O)C(C)=C(O)C1(C)C(C)=CC1C34CCC(OC3=O)C(C)(C)C4CCC12C (stereo unspecified) | – | 94.2% [at 17.3 µM]
C[C@@H]1C[C@H](O[C@@H]2O[C@H](CO[C@@H]3OC[C@](O)(CO)[C@H]3O)[C@@H](O)[C@H](O)[C@H]2O)CC(C)(C)[C@H]1/C=C/[C@@H](C)O | – | 68.9% [at 17.3 µM]
COc1ccc2cc(-c3cc(-c4cc(Cl)cc(Cl)c4)nn3C(C)c3ccc(C(=O)NCCC(=O)O)cc3)ccc2c1 (stereo unspecified) | 25.9 µM (active) | –
CC1OC2OC(=O)C3(C)CC4C5(CO5)C5=CC(=O)OC(C)(C)C5=CC(=O)C4(C)C(C1=O)C23 (stereo unspecified) | 5.02 µM (active) | –
